The assay concerns the target AMP-activated protein kinase, AMPK (Homo sapiens) (UniProt P54646+O43741+P54619+Q9UGJ0+Q9Y478+Q13131+Q9UGI9). Description: AMP-dependent Kinase enzyme assay. An in vitro enzyme assay that detects ADP turnover that is directly proportional to AMPK activity. This uses naive AMPK that is activated during the assay with MK-8722. The settings on record: 30 µM. Format: functional. Also on record: scale not given: direction of the effect not stated beside the values.
Take `Cc1cc(CNC2(CO)CCOCC2)ccc1Br`: the Percent Effect was determined as 5.13%.

As to `Nc1nccc(N2CCC(c3cc(Cc4ccccc4)n[nH]3)CC2)n1`, the Percent Effect was determined as 4.14%.

For `Cc1ncc(CNC(=O)NCc2c(F)cccc2OC(F)F)s1`, the Percent Effect was 6.42%.

In the case of `COc1ccc(C(=O)N2C[C@@H](O)[C@H](NCCc3ncccc3C)C2)cc1`, the Percent Effect is -1.16%.

For the compound `Cc1csc(C(C)(C)NCC(=O)N(C)Cc2ccc(C)o2)n1`, the Percent Effect was -7.36%.

Consider `Cn1cc(S(=O)(=O)NCc2ccsc2)cn1`, for which the Percent Effect was -0.312%.

Turning to `O=C(CC1COCCN1)N1CCC2(CCc3ccccc32)CC1` (centres undefined), the Percent Effect is -0.69%.

As for `COCCN(Cc1ccccn1)C(=O)Nc1cccnc1-n1cccn1`, the Percent Effect was -0.778%.

As to `O=C(NCc1sc2ccccc2c1Cl)c1cc2n(n1)CCNC2`, the Percent Effect came out at 10.8%.

In the case of `COCCCNC(=O)Cc1nc(-c2ccncc2)n[nH]1`, the Percent Effect was determined as 14.5%.

Turning to `O=C(C1CCCO1)N1CCC(Cn2cc(C3CCCC3)nn2)CC1` (centres undefined), the Percent Effect was 3.98%.

In the case of `CCc1ncc2c(n1)CN(c1cc(NCCO)nc(N)n1)C2`, the Percent Effect was -219%.

In the case of `Cc1cc(C(=O)N2CCNC(=O)CC2)c(C)n1CC(F)(F)F`, the Percent Effect was -2.89%.

For `CCS(=O)(=O)N1CCCN(CCCOC)CC1`, the Percent Effect came out at 19%.

On to `COc1cc(Cl)ccc1CNC(=O)N(C)C(C)CS(C)(=O)=O` (centres undefined), for which the Percent Effect is -1.65%.

As for `Cc1ccc2[nH]c(CNC(=O)C3CC4(CCNCC4)CN3C)nc2c1C` (centres undefined), the Percent Effect was -16.1%.

Consider `Cc1nn2cccnc2c1C(=O)NCc1ccccc1OCC1CC1`, for which the Percent Effect is 2.06%.

With `COc1ccccc1N1CCCC(NC(=O)Nc2cccnc2)C1` (centres undefined), the Percent Effect was -1.53%.

As to `COc1ccccc1C(=O)NCCC(=O)Nc1c(C)nn(C)c1C`, the Percent Effect was determined as 9.26%.

For `Cc1cc(CN(C)C(C(=O)O)c2ccc(C(C)(C)C)cc2)on1` (centres undefined), the Percent Effect turned out to be 8.61%.

Regarding `CN1CCN(c2cccc(NC(=O)NCc3csc(N(C)C)n3)c2)C1=O`, the Percent Effect was -16.7%.

With `CCCc1n[nH]c(=O)n1Cc1ccc(OC)cc1`, the Percent Effect came to 3.68%.

With `CCCS(=O)(=O)NCc1nc(C)cc(N2CCCC2)n1`, the Percent Effect turned out to be 4.77%.

For the compound `Cc1cc(C)c2cc(C(=O)N3CCNC(=O)C3)[nH]c2c1`, the Percent Effect was determined as 1.52%.

Take `Cc1ccc(C)c(CC(=O)NC2CCC(N3C(=O)CCC3=O)CC2)c1` (centres undefined): the Percent Effect was -3.29%.

`CNc1ccc(C2CN(c3cc(C)nc(N)n3)CCO2)nc1` (centres undefined): the Percent Effect came out at 17.3%.

As for `O=C(CN1CCOCC1)N(c1ccccc1)c1ccccc1`, the Percent Effect stood at 8.05%.

With `CN(C)C(CNC(=O)c1ccnc(-n2cncn2)c1)c1ccccc1` (centres undefined), the Percent Effect is -0.565%.

Turning to `COCCC1(C(=O)O)CCCN(C(=O)c2cnc3c(c2)CCCC3)C1` (centres undefined), the Percent Effect was found to be 2.02%.

In the case of `O=C(c1cnc2c(c1)CCC2)N1CCCC(CO)(CC2CC2)C1` (centres undefined), the Percent Effect was 3.82%.

Turning to `CC(=O)c1sc(C(NC(=O)c2ccccc2)C2CC2)nc1C` (centres undefined), the Percent Effect is -2.1%.

For `O=C(CCOc1ccccc1F)N1CCOCC1`, the Percent Effect is -12.5%.

Turning to `COc1ccc2cc(C(=O)NCCNc3ccc(C)nn3)[nH]c2c1`, the Percent Effect was determined as 8.22%.

`CN(Cc1ccc(F)c(F)c1)Cc1cc2c(cc1Br)OCCO2`: the Percent Effect is -7%.

For `CCn1cnnc1CNC(=O)c1ccc(Br)cc1F`, the Percent Effect is -10.5%.

Take `C=C(C)COc1cccc(CNCCc2nc(N)cc(O)n2)c1`: the Percent Effect is 3.76%.

Regarding `CS(=O)(=O)NC1CCN(Cc2coc(-c3ccccc3)n2)CC1`, the Percent Effect is 0.161%.

As to `Cc1cccc(COc2ccc(C(C)N)cc2)c1` (centres undefined), the Percent Effect was -5.16%.

On to `CN1C(=O)c2ccc(C(=O)N(Cc3cnn(C)c3)C3CC3)cc2C1=O`, for which the Percent Effect stood at 11.4%.

The values above are taken from ChEMBL document CHEMBL3988442, “University of Dundee, Small-Polar-MMV Screening Library” (2021).
